Measurements as given in PubChem BioAssay (NCATS).
Records with an inconclusive call do not appear. Entries that show only a call come without a potency. Active and inactive are the calls of the source. The call rests on the fitted dose curve; in most records, active means well fitted inhibition curve with a large enough effect; inconclusive means small, poorly fitted or top-dose-only effect; inactive means flat fitted curve, though single readings scatter.

system: W2; assay: qHTS profiling for inhibitors of Plasmodium falciparum proliferation (AID 504749); further: nearly all actives have a fitted effect of over 60% in size; conditions: P. falciparum in erythrocytes, SYBR Green DNA, 72 h; series mostly up to 28.7 µM
In short: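 P. falciparum-infected erythrocytes (0.3% parasitemia, 2.5% hematocrit) incubated with compound 72 h at 37 C, 5% CO2. Parasite DNA detected by SYBR Green after lysis, overnight at room temperature; normalised to 0.29 uM artemisinin and DMSO.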
Potency means the concentration at half of the fitted maximal effect.

| Structure (SMILES) | Potency |
| --- | --- |
| O=C(OC1C[C@H]2CC[C@@H](C1)[N+]21CCCC1)C(O)(c1ccccc1)c1ccccc1 (some centres not stated) | 1690 nM (active) |
| C[C@]12CCC(=O)C=C1CC[C@@H]1[C@H]2[C@@H](O)C[C@@]2(C)[C@H]1CC[C@]2(O)C(=O)CO | inactive |
| O=C(CS(=O)Cc1ccco1)NCC=CCOc1cc(CN2CCCCC2)ccn1 (configuration not stated) | inactive |
| CC[C@]1(O)C[C@H]2CN(CCc3c([nH]c4ccccc34)[C@@](C(=O)OC)(c3cc4c(cc3OC)N(C=O)[C@H]3[C@@](O)(C(=O)OC)[C@H](OC(C)=O)[C@]5(CC)C=CCN6CC[C@]43[C@@H]65)C2)C1 | 338 nM (active) |
| CN(C)c1ccc2nc3ccc(=[N+](C)C)cc-3sc2c1 | 47.8 nM (active) |
| CC(C)(S)[C@@H](N)C(=O)O | inactive |
| O=C(O)c1cn(-c2ccc(F)cc2)c2cc(N3CCNCC3)c(F)cc2c1=O | 10700 nM (active) |
| CCCOc1ccc2nc(NC(=O)OC)[nH]c2c1 | inactive |
| N=C(N=C(N)N)N1CCOCC1 | inactive |
| O=P(O)(O)C(O)(Cn1ccnc1)P(=O)(O)O | inactive |
| COc1cc(OC)c(C(=O)CCCN2CCCC2)c(OC)c1 | inactive |
| Cc1cc(C2CCCCC2)n(O)c(=O)c1 | 3610 nM (active) |
